HT1080NT lethal = qHTS for induction of synthetic lethality in tumor cells producing 2HG: qHTS for the HT-1080-NT fibrosarcoma cell line; hit rate 1.6% among 360,000; AID 686970, 2013; Potency, µM (top dose mostly 46.1 µM), without a hit: at the top dose activity, negative = less viability, actives largely listed as cytotoxic; HT-1080-NT fibrosarcoma viability, CellTiter-Glo ATP luminescence, 48 h;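 note: NT is the 2HG producing partner of a matched IDH1 knockdown line; 0% = DMSO-treated cells and -100% = media-only wells without cells; nearly all actives have a fitted effect of over 55% in size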
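Viability by CellTiter-Glo luminescence after 48 h compound exposure at 37C of HT-1080-NT cells (750/well, RPMI, 5% FBS). % activity scaled between DMSO wells and medium-only wells, then curve-fitted and categorized by curve class.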
TDP1 cell CPT = qHTS for Inhibitors of human tyrosyl-DNA phosphodiesterase 1 (TDP1): qHTS in cells in presence of CPT. AID 686979, 2013. Potency, µM (series often up to 46.2 µM), without a hit: top-dose activity change, negative = growth inhibition, usual class: inhibitors. hit rate 12% among 420,000. chicken DT40 Tdp1-/-;hTDP1 cells + 20 nM CPT, ATP luminescence, 48 h; note: % is set by controls: 0 for no effect and ±100 for the full control effect; nearly all actives have a fitted effect of over 55% in size
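Cell growth measured by CellTiter-Glo luminescence after a minimum 48 h, 37 C compound exposure with 20 nM CPT in Tdp1-knockout DT40 cells stably expressing hTDP1, seeded 400/well; qHTS titration format.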
TGFb SMAD3 inh = qHTS for Inhibitors of TGF-b; HepG2 CAGA-GFP TGF-b/SMAD3 reporter, GFP fluorescence, 18 h; TGF-beta stimulated, 500 pg/mL final; Potency, µM (doses to about 46.1 µM), for inactives: at the top dose activity, negative = inhibition, usual class: inhibitors; hit rate 1.2% among 410,000; note: % is set by controls: 0 for no effect and ±100 for the full control effect; nearly all actives have a fitted effect of over 65% in size
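Per well, imaged GFP fluorescence of HEPG2 CAGA-GFP cells gives the signal; cells get compound, then TGF-beta (500 pg/mL final), 18 h at 37 degrees C; %Activity versus -TGF-beta and +DMSO controls.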
TDP1 cell noCPT = qHTS for Inhibitors of human tyrosyl-DNA phosphodiesterase 1 (TDP1): qHTS in cells in absence of CPT; DT40 Tdp1-/- hTDP1 cells, no CPT, ATP luminescence, 48 h; Potency, µM (series often up to 46.2 µM), without a hit: top-dose activity change, negative = growth inhibition, most hits filed as inhibitors; hit rate 15% among 420,000; note: % is set by controls: 0 for no effect and ±100 for the full control effect; nearly all actives have a fitted effect of over 55% in size
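Chicken DT40 Tdp1-/- cells stably complemented with human TDP1 were seeded at 400 cells/well with DMSO in place of 20 nM camptothecin. After compound pinning, cells grew at least 48 hr at 37 °C; viability read by CellTiter-Glo luminescence.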
HepG2 tox = qHTS for Inhibitors of TGF-b: Cytotox Counterscreen. HepG2 CAGA-GFP viability, ATP luminescence, 18 h. Potency, µM (doses to about 46.1 µM), without a hit: top-dose activity change, negative = cytotoxicity, hits mostly cytotoxic. hit rate 0.76% among 410,000
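HepG2 CAGA-GFP cells (1000/well, DMEM with 1% FBS) received compound, then TGF-beta at 500 pg/mL final, and were incubated 18 hours at 37 degrees C. Viability was read by CellTiter-Glo luminescence. Media-only wells were set as complete cell-killing and DMSO as no toxicity.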
HT1080 IDH1KD tx = qHTS for induction of synthetic lethality in tumor cells producing 2HG: qHTS for the HT-1080-IDH1KD cell line | Potency, µM (series often up to 46.1 µM), for inactives: at the highest dose activity, negative = toxicity, usual class: cytotoxic | hit rate 2% among 360,000 | AID 686971, 2013 | HT-1080 IDH1 knockdown viability, ATP luminescence, 48 h;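 note: 0% = DMSO wells and -100% = cell-free medium wells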
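Using the IDH1-knockdown HT-1080 line run in the same batch and compound series as the NT line, viability after 48 h at 37 °C was determined by CellTiter-Glo luminescence and expressed as % activity.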
Starred values were filed as active, the others as inactive; [ ] = dose if it differs, or a comment. This is a sample that favours compounds with a hit; in the whole collection about 17% have one here. Calls come from the whole dose curve; as a rule, active = well fitted curve in the direction sought with a large enough effect; inconclusive = small, poorly fitted or top-dose-only effect, or another doubt; inactive = no such curve, though single readings can be large; an effect the other way counts as inactive or inconclusive. Potency is the fitted concentration of half-maximal effect.

Cc1nc(N2CCOCC2)c2cc(-c3ccccc3)sc2n1 was read as HT1080NT lethal -23.1%, TDP1 cell CPT inconclusive, TGFb SMAD3 inh 29.8%, TDP1 cell noCPT 18.4µM*, HepG2 tox -59.4% and HT1080 IDH1KD tx -1.4%.
Screening ClCc1ncc(-c2ccc(Cl)cc2)o1 returned HT1080NT lethal -3.8%, TDP1 cell CPT 14.6µM*, TGFb SMAD3 inh 8.2%, TDP1 cell noCPT 16.4µM*, HepG2 tox -8.6% and HT1080 IDH1KD tx -17.8%.
`COc1ccc2cc(C(=O)N3CCc4ccccc43)[nH]c2c1` gave HT1080NT lethal -5.2%, TDP1 cell CPT -15.4%, TGFb SMAD3 inh -24.8%, TDP1 cell noCPT -29.1%, HepG2 tox -21.1% and HT1080 IDH1KD tx -1.2%.
Screening Cc1c(C(=O)OC2CCCC2C)[nH]c2c1C(=O)CCC2 (configuration not stated) returned HT1080NT lethal 0.9%, TDP1 cell CPT 20.6µM*, TGFb SMAD3 inh -10.7%, TDP1 cell noCPT inconclusive, HepG2 tox -19.2% and HT1080 IDH1KD tx 1.8%.
O=C(Nc1ccccc1F)N(CCCN1CCOCC1)Cc1cc2cc3c(cc2[nH]c1=O)OCCO3 was read as HT1080NT lethal -27.4%, TDP1 cell CPT 16.4µM*, TGFb SMAD3 inh -3.9%, TDP1 cell noCPT 16.4µM*, HepG2 tox -34.0% and HT1080 IDH1KD tx inconclusive.
Screening CCC(=O)N1CCc2cc(Br)c(S(=O)(=O)CCC(=O)NCCc3ccccc3)cc21 returned HT1080NT lethal 10.1%, TDP1 cell CPT -10.4%, TGFb SMAD3 inh -5.3%, TDP1 cell noCPT -13.3%, HepG2 tox 2.8% and HT1080 IDH1KD tx 10.8%.
`CCCn1cc(CN2CCC(n3nccc3NC(=O)c3ccc4c(c3)OCO4)CC2)c(C)n1` gave HT1080NT lethal 2.6%, TDP1 cell CPT -0.2%, TGFb SMAD3 inh 2.0%, TDP1 cell noCPT 8.7%, HepG2 tox 3.1% and HT1080 IDH1KD tx 5.9%.
CCOc1ccc(/C=N/NC(=O)c2nnn(-c3nonc3N)c2CN2CCC(C)CC2)cc1 was read as HT1080NT lethal 7.2%, TDP1 cell CPT -22.1%, TGFb SMAD3 inh 2.0%, TDP1 cell noCPT inconclusive, HepG2 tox -15.1% and HT1080 IDH1KD tx 11.1%.
For C/C(=N\NC(=S)NCc1ccccc1)c1ccc(Br)cc1 the results were HT1080NT lethal -17.4%, TDP1 cell CPT inconclusive, TGFb SMAD3 inh -1.8%, TDP1 cell noCPT inconclusive, HepG2 tox -7.6% and HT1080 IDH1KD tx -21.9%.
For C/C(=N\NC(=O)c1cc(C)nc2ccccc12)c1cccc(Cl)c1 the results were HT1080NT lethal -16.2%, TDP1 cell CPT -25.8%, TGFb SMAD3 inh -14.0%, TDP1 cell noCPT -19.1%, HepG2 tox -12.5% and HT1080 IDH1KD tx -22.1%.
`COc1ccc(OC)c(CN2CCC3(CCC(CNC(=O)c4ccco4)O3)CC2)c1` (configuration not stated) gave TDP1 cell CPT 22.4%[9.04 µM] and TDP1 cell noCPT -21.0%.
For COCCNc1ncnc2c1ncn2[C@H]1CN(Cc2ccccc2)C[C@@H](CO)O1 the results were HT1080NT lethal 9.2%, TDP1 cell CPT -10.4%, TGFb SMAD3 inh 6.7%, TDP1 cell noCPT 8.7%, HepG2 tox -0.3% and HT1080 IDH1KD tx 0.5%.
Screening Cc1ccc(C)c(S(=O)(=O)NCc2ccc(C(=O)N3CCN(c4ccccc4)CC3)cc2)c1 returned HT1080NT lethal -1.9%, TDP1 cell CPT inconclusive, TGFb SMAD3 inh 47.0%, TDP1 cell noCPT inconclusive, HepG2 tox -3.8% and HT1080 IDH1KD tx -5.2%.
Screening O=C(Nc1cccc2ccccc12)N(c1ccccc1)c1ccccc1 returned HT1080NT lethal -2.5%, TDP1 cell CPT 20.6µM*, TGFb SMAD3 inh inconclusive, TDP1 cell noCPT 20.6µM*, HepG2 tox -30.6% and HT1080 IDH1KD tx -1.1%.
CCN(c1ccccc1)S(=O)(=O)c1ccc(C(=O)Nc2ccncc2)cc1 was read as HT1080NT lethal -8.3%, TDP1 cell CPT 23.1µM*, TGFb SMAD3 inh -23.9%, TDP1 cell noCPT 20.6µM*, HepG2 tox -43.3% and HT1080 IDH1KD tx -20.8%.
For CC[C@@]1(O)C(=O)OCc2c1cc1n(c2=O)Cc2cc3c([N+](=O)[O-])cccc3nc2-1 the results were TDP1 cell CPT 0.0335µM* and TDP1 cell noCPT 0.211µM*.
Screening CC(NC(=O)c1ccc(F)cc1)c1ccc2c(c1)CCCC2 (configuration not stated) returned HT1080NT lethal -8.7%, TDP1 cell CPT 20.6µM*, TGFb SMAD3 inh inconclusive, TDP1 cell noCPT 13µM*, HepG2 tox -9.1% and HT1080 IDH1KD tx -5.0%.
Screening COc1cc2c3nnc(-c4ccc(F)cc4)c-3cn(Cc3ccccc3)c2cc1OC returned HT1080NT lethal -4.2%, TDP1 cell CPT 3.26µM*, TGFb SMAD3 inh 71.0%, TDP1 cell noCPT 5.17µM*, HepG2 tox -112.4% and HT1080 IDH1KD tx inconclusive.
`COc1ccc(C(=O)Nc2ccc(N3CCN(c4ccccc4)CC3)c(C(=O)O)c2)cc1` gave TDP1 cell CPT 0.1%, TGFb SMAD3 inh -4.8%, TDP1 cell noCPT -9.5% and HepG2 tox 3.9%.
For Cc1ccccc1C(=O)Nc1ccc(N(C)C)c2ccccc12 the results were HT1080NT lethal -8.1%, TDP1 cell CPT inconclusive, TGFb SMAD3 inh 10.7%, TDP1 cell noCPT 3.66µM*, HepG2 tox 1.0% and HT1080 IDH1KD tx -4.4%.
For CC(N)c1csc(Nc2ccc(C(=O)NCCCO)cn2)n1 (configuration not stated) the results were HT1080NT lethal inconclusive, TDP1 cell CPT -13.6%, TGFb SMAD3 inh 8.0%, TDP1 cell noCPT -10.7%, HepG2 tox 1.1% and HT1080 IDH1KD tx 16.1%.
CN1CCc2c(sc(NC(=O)c3ccc(S(=O)(=O)N4CCOCC4)cc3)c2C(N)=O)C1 was read as HT1080NT lethal 4.4%, TDP1 cell CPT -22.3%, TGFb SMAD3 inh -1.3%, TDP1 cell noCPT -30.0%, HepG2 tox 3.2% and HT1080 IDH1KD tx -1.9%.
